# Where a chain is given by its changes, count along the chain named.
# Columns and labels:
# Assay in all cases: protein-binding microarray (PBM); PBM: ~300 nM protein, 6 mM HEPES pH 7.8, 80 mM KCl, 0.5 mM EDTA, 0.5 mM EGTA, 6% glycerol, 35 ng/ul poly-dIdC, 1% milk, 1 h, room temperature; Ap Aiptasia and Nv Nematostella (sea anemones) / Co Capsaspora / Aq Amphimedon (sponge) / Dm Drosophila / Hu human; RHD is the Rel homology domain; high values mean tight binding
# Settings in all cases: dsDNA, one strand shown
# GST-Ap-NF-kB RHD = target: T1, GST-Ap-NF-kB RHD (Exaiptasia pallida (Aiptasia), UniProt A0A913YAJ5 2-422)
# T1 sequence: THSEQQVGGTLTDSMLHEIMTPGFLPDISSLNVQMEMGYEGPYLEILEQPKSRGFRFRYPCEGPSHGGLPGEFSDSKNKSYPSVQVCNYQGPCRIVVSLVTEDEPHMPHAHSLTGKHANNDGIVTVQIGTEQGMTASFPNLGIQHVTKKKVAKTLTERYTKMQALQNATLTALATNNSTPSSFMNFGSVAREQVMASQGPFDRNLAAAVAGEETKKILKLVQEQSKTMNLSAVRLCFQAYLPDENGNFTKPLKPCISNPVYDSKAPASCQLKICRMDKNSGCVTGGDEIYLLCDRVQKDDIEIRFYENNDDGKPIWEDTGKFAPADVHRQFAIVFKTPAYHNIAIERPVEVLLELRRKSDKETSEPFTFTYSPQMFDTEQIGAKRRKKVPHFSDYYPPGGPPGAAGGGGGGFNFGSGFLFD
# [1] = target: T2, GST-Nv-NF-kB (Cys allele) (Nematostella vectensis, UniProt E5G601 2-411)
# T2 sequence: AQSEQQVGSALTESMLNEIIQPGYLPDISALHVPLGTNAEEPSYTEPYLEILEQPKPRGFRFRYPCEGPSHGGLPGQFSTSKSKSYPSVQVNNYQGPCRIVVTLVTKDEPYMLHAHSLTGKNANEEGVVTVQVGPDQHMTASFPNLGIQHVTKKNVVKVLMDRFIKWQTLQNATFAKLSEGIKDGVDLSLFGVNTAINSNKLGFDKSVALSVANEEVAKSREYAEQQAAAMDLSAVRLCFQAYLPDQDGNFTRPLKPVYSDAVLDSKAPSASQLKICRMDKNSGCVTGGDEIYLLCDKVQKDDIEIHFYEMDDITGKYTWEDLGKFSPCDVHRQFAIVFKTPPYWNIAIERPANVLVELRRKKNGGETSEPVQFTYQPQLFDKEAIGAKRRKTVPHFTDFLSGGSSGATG
# [2] = target: T3, GST-Nv-NF-kB (Ser allele) (Nematostella vectensis, UniProt A7UNT2 2-411)
# T3 sequence: T2 sequence with Q21R, C66S, S207N, E215Q, V217A, E225K, A268E, D399E
# GST-Co-NF-kB = target: T4, GST-Co-NF-kB (Capsaspora owczarzaki, UniProt F1ARL5 200-546)
# T4 sequence: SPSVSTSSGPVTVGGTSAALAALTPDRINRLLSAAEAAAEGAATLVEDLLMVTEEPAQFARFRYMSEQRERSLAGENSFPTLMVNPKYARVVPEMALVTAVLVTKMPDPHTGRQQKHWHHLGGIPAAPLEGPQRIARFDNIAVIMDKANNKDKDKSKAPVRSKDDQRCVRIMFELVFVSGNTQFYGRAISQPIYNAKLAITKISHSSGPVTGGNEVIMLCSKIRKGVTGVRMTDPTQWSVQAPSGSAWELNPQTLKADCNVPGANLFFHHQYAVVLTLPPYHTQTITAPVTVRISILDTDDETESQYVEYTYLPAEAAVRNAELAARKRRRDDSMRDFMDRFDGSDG
# GST-Dm-Relish = target: T5, GST-Dm-Relish (Drosophila melanogaster, UniProt Q94527 99-473)
# T5 sequence: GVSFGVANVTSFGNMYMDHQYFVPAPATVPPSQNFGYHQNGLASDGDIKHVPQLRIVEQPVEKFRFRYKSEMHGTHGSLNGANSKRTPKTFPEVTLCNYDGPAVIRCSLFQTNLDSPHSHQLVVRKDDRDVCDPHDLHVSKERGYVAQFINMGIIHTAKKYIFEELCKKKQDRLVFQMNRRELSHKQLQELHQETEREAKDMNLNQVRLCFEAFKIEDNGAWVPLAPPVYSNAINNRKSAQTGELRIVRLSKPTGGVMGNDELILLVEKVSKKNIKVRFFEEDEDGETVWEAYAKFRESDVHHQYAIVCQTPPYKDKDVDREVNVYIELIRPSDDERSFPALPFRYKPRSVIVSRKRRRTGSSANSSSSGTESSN
# GST-Aq-NF-kB = target: T6, GST-Aq-NF-kB (Amphimedon queenslandica, UniProt A9Y5G7 2-389)
# T6 sequence: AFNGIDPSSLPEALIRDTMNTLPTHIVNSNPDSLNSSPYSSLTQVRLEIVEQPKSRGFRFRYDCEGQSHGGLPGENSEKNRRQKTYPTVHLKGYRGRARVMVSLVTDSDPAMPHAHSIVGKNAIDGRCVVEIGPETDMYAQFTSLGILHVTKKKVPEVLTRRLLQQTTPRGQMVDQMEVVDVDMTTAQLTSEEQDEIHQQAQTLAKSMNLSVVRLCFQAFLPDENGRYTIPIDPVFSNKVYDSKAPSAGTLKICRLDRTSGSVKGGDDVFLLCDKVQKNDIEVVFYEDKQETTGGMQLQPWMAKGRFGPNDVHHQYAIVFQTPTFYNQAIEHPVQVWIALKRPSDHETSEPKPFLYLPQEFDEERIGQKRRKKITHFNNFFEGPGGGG
# GST-Hu-p50 = GST-Hu-p50 (Homo sapiens, UniProt P19838 7-356)
# GST-Hu-p50, sequence (P19838 7-356): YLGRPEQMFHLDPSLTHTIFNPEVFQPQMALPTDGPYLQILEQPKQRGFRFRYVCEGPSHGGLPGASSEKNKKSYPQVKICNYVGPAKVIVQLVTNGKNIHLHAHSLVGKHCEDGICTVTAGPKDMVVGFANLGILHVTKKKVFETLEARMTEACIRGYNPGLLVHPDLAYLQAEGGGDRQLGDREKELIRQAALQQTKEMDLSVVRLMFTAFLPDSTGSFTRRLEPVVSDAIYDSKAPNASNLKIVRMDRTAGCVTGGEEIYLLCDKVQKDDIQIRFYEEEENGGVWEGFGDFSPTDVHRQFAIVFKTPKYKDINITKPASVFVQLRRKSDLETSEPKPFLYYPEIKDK
Sequence,binding signal (GST-Ap-NF-kB RHD) [z-score],binding signal [1] [z-score],binding signal [2] [z-score],binding signal (GST-Co-NF-kB) [z-score],binding signal (GST-Dm-Relish) [z-score],binding signal (GST-Aq-NF-kB) [z-score],binding signal (GST-Hu-p50) [z-score]
CCGATTAACATCAAGGGAACTCCTGATGTTAATCGGGTCTTGATTCGCTTGACGCTGCTG,3.72,3.17,1.27,1.28,5.67,4.45,2.28
CCGATTAACATCAGGGAACCACCTGATGTTAATCGGGTCTTGATTCGCTTGACGCTGCTG,6.9,5.68,4.58,1.22,9.5,6.96,5.71
CCGATTAACATCACTTATCCCCCTGATGTTAATCGGGTCTTGATTCGCTTGACGCTGCTG,4.81,3.72,4.72,6.68,2.71,3.72,4.19
CCGATTAACATCAATTTTTCCCGTGATGTTAATCGGGTCTTGATTCGCTTGACGCTGCTG,3.39,4.95,6.62,6.5,2.16,4.56,3.66
CCGATTAACATCAGGGCGCCCCCTGATGTTAATCGGGTCTTGATTCGCTTGACGCTGCTG,6.07,4.59,3.38,1.95,5.55,7.98,4.97
CCGATTAACATCAGGACCCCCCCTGATGTTAATCGGGTCTTGATTCGCTTGACGCTGCTG,7.35,4.56,3.23,2.94,6.37,7.44,4.44
CCGATTAACATCAAATTTCCCCATGATGTTAATCGGGTCTTGATTCGCTTGACGCTGCTG,7.86,9.05,10.8,9.42,4.87,7.31,6.68
CCGATTAACATCAAAACCCCCCTTGATGTTAATCGGGTCTTGATTCGCTTGACGCTGCTG,8.76,7.32,7.84,3.85,10.5,8.03,7
CCGATTAACATCATTTTGGGGACTGATGTTAATCGGGTCTTGATTCGCTTGACGCTGCTG,2.93,3.66,3.16,1.94,1.4,4.11,3.28
CCGATTAACATCACAAATCCCCCTGATGTTAATCGGGTCTTGATTCGCTTGACGCTGCTG,8.39,8.44,9.23,6.1,7.73,6.8,7.16
CCGATTAACATCACGGGAGTCCCTGATGTTAATCGGGTCTTGATTCGCTTGACGCTGCTG,5.38,3.94,4.12,1.57,8.97,5.18,3.45
CCGATTAACATCAAGGGGGGTATTGATGTTAATCGGGTCTTGATTCGCTTGACGCTGCTG,6,4.4,3.99,4.22,5.14,5.2,4.8

# — paper PMC5700166
